Among all 220,000 compounds or so, about 8,200 (3.7%) were called active.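 The calls were made as follows: active = compounds that reduced the stress-induced luciferase reporter signal by more than about 70% of percent inhibition (limit read from the data); inactive = the rest.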 The list comes from a sample in which actives are over-represented; it also holds similar structures and randomly drawn compounds.
experiment: blockers of ER-stress CHOP reporter expression – cell-based, unfolded protein response, luciferase reporter, primary screen (AID 2732); details: CHO-K1 CHOP-promoter luciferase, tunicamycin-induced, 15-18 h; at 10 µM; active compounds read high;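 also: 0% = tunicamycin plus vehicle and 100% = wells without tunicamycin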

inhibition, active:
Cc1ccccc1NC(=O)c1ccc(COc2ccc3c(C)cc(=O)oc3c2)cc1 73.8%
CS(=O)(=O)N(CC(=O)Nc1ccc(Cl)c(Cl)c1)C1CCCCC1 99.8%
CCC(C)Sc1nc(C)nc2c1c(=O)n(C)c(=O)n2C (stereo not drawn) 82.4%
CCCCC(CC)CNC(=O)C(=O)C1C(=O)Nc2ccccc21 (stereo not drawn) 86.7%
Cc1ccc2[nH]c(=O)c(-c3nc4c(C)cccn4c3NCc3ccco3)cc2c1 95.7%
S=C(NCCc1ccccc1)NCc1ccccc1Cl 76.7%
COc1ccc(-n2c(SCC(=O)Nc3sc4c(c3C#N)CCCC4)nnc2-c2ccc(O)cc2)cc1 106%
Cc1ccc(Nc2nc(-c3ccc(O)cc3O)cs2)nc1 88.9%
CNc1nc(Nc2ccc(C)c(Cl)c2)nc(N)c1[N+](=O)[O-] 81.6%
NC(=O)CC(NC(=O)Cc1cccc2ccccc12)c1ccc(NCc2cc(F)ccc2F)c([N+](=O)[O-])c1 (stereo not drawn) 99.3%
CC1(C)C2CCC1(C)C(OC(=O)c1ccc(O)cc1)C2 (stereo not drawn) 77.6%
COC(=O)C1NN=C(C(=O)c2ccc(Br)cc2)C1c1cccc(Br)c1 (stereo not drawn) 75.1%
COc1ccc(-c2nc(CS(=O)CC(=O)N3CCc4ccccc4C3)c(C)o2)cc1 (stereo not drawn) 86.5%
O=C(/C=C/Sc1ncn[nH]1)c1ccc(Cl)cc1 105%
Cc1ccccc1NC(=O)CNc1ccccc1N1CCCCC1 89.1%
COc1ccc(C(CCNCc2ccccc2F)c2ccc(F)cc2)cc1 (stereo not drawn) 79.4%
Cc1ccc(N/C(N)=N/c2nc(C(F)(F)F)cc(C(F)(F)F)n2)cc1 92.5%
Cc1ccc(SCCC(=O)OCC(=O)Nc2ncc(Cl)cc2Cl)cc1 82%
CCCSc1nc2c(c(=O)n(C)c(=O)n2C)n1Cc1ccc(C)cc1 77.2%
C(=N\Nc1ccc2ccccc2n1)/c1ccc2c(c1)OCO2 71%

inhibition, inactive:
Cc1ccc(OCC(=O)c2cc(C)n(Cc3ccco3)c2C)c([N+](=O)[O-])n1 31%
COc1ccc(C(=O)O/N=C(\N)Cc2ccc(Cl)cc2Cl)cc1OC 60.4%
CC(=O)Nc1nonc1-c1nc2ccccc2n1Cc1ccccn1 33.7%
COc1ccc(OCCC(=O)c2ccc(OC)cc2)cc1 -4.29%
CC1=NN(C(=O)c2ccccc2Br)C(O)(c2cccnc2)C1 (stereo not drawn) -24.4%
C=CCN(C(=O)Nc1ccc2c(c1)nc(C)n2C)c1ccccc1 -18.2%
O=C(CCn1c(=O)[nH]c2ccccc2c1=O)NCCCN1CCN(c2cccc(Cl)c2)CC1 -9.62%
Cc1ccc(COc2ccc(C(=O)NN)cc2)cc1 0.74%
CC(C)CCNC(=O)C1CCC(CNc2c(N3CCC(C)CC3)c(=O)c2=O)CC1 (stereo not drawn) 1.09%
O=C(O)C1=C[C@H](c2cccs2)C[C@H](OCCCCO)O1 -3.52%
CCOC(=O)C1CCN(c2ncnc3c2oc2ccc(Br)cc23)CC1 21.9%
Cn1cc(Cl)c(C(=O)NNC(=S)Nc2cccc(Cl)c2)n1 9.14%
CN1CCN(c2cc3c(cc2F)c(=O)c(C(=O)O)cn3CCF)CC1 2.99%
O=S(=O)(/N=C(/Nc1ccccn1)c1ccccc1)c1ccc(Cl)cc1 8.33%
CC(NC(=O)C(=O)Nc1nccs1)c1ccccc1 (stereo not drawn) 24.1%
COc1ccc(F)cc1S(=O)(=O)N1CCCCC1 10.6%
COc1cc(OC)nc(S(C)(=O)=O)n1 -18.2%
O=C(Nc1ccc(F)c(Cl)c1)C1CCN(S(=O)(=O)c2cccnc2)CC1 24.3%
Cc1ccc(-c2noc(CCC(N)=O)n2)cc1 10.7%
CC(=O)N(OCc1ccc(OC(C)C)c(Cl)c1)C(C)=O -4.06%
O=C(COc1ccccc1)NCCc1nc2ccccc2[nH]1 -0.39%
CN(C)NC(=O)c1csnc1-c1c(Cl)cccc1Cl -5.93%
Cc1ccc(NC(=O)c2c(NC(=O)CCC(=O)O)sc3c2CCCCC3)cc1 5.76%
CCc1ccc2nc(Nc3ncc(C(C)=O)c(C)n3)nc(C)c2c1 1.13%
COC(=O)CN1C(C)=Nc2ccc(Br)cc2C1c1ccccc1 (stereo not drawn) -10.6%
CCCCC(CC)CNC(=O)CCCCn1c(=O)[nH]c2ccsc2c1=O (stereo not drawn) 10.3%
COc1ccccc1OCCC(=O)OCC(=O)NC(=O)NC(C)(C)C 44.9%
CCn1c(SCC(=O)Nc2ccccc2F)nc2c(c1=O)SC(C)C2 (stereo not drawn) -15.6%
C=CCNC(=O)c1ccc(C)c(Br)c1 24.2%
CCOC(=O)C1CCCN(C(=O)CN(c2ccc(OC)cc2)S(=O)(=O)c2c(C)noc2C)C1 (stereo not drawn) 10.8%
Cc1cc2c(cc1C)N(Cc1ccccc1)C1=NCCCN12 17.9%
Cc1ccc(C(=O)N(CN2CCCC2=O)c2ccc(F)cc2)cc1 -13.1%
CCN(CC)C(=O)c1sc(NC(=O)c2ccco2)c(C#N)c1C -5.34%
O=C(c1ccccc1)c1ccc2nc(N3CCCCC3)c3nncn3c2c1 19.1%
Cc1ccc(NC(=O)Nc2cc(-c3ccccc3)nn2C)cc1Cl 7.85%
C/C(=N/NC(=O)c1ccc(NC(=O)c2ccc(F)cc2)cc1)c1ccccc1 52%
CC(O)c1nc2c(c(=O)n(C)c(=O)n2C)n1C (stereo not drawn) 10.6%
CCNC(=S)N1CCN(CCN=CC2=C(O)CC(C)(C)CC2=O)CC1 13%
NS(=O)(=O)c1cccnc1Nc1cccc(Cl)c1 5.4%
CCCN(c1ccc(C)cc1)c1nc(=O)c2cccnc2s1 12.3%
c1ccc(-c2nc(NCc3ccco3)c3ccccc3n2)cc1 8.64%
COc1ccc(CCNC(=O)C(Sc2ccccn2)c2ccccc2)cc1OC (stereo not drawn) 6.29%
O=C(Nc1ccc2c(c1)OCCO2)c1ccoc1 0.05%
Cc1nc(-c2ccc(Cl)cc2)sc1C1(C)CC(c2ccccc2F)=NO1 (stereo not drawn) -3.45%
Cc1cc(=O)[nH]c(N/N=C/c2ccc3c(c2)OCCO3)n1 -1.69%
COCCNC(=O)CCCn1c(=O)c2ccccc2n(Cc2cccc([N+](=O)[O-])c2)c1=O -6.2%
O=C(/C=C/c1ccccc1)N/C(=C/c1ccccc1)C(=O)Nc1ccccc1O -0.94%
CC(C)(C)C(=O)OCc1nc(-c2ccc(O)c(O)c2)cs1 -105%
COCCCn1c(-c2cccs2)nc2nc3ccccc3nc21 -15%
Cn1c2c(c(=O)n(C)c1=O)C(c1cccc(F)c1)C(C#N)=C(N)O2 (stereo not drawn) 6.57%
CCc1ccccc1NC(=O)CSc1nnc(CCNC(=O)OC(C)(C)C)o1 15.9%
O=C(c1ccccn1)c1ncc(C(F)(F)F)cc1Cl 23.4%
CCN(CC)CCNCC(=O)Nc1ccc(Oc2ccccc2)cc1 -16.4%
Cc1cccc(NC(=O)c2sc3nc4c(c(-c5ccco5)c3c2N)CCC4)c1 34.4%
CCOn1c(SC(C)C)nc2ccccc2c1=O -9.05%
CCc1ccccc1N1CN(Cc2ccco2)CNC1=S -7.09%
Cc1cc(C2=NNC(=Nc3ccc(S(=O)(=O)N4CCOCC4)cc3)SC2)c(C)n1CC1CCCO1 (stereo not drawn) 6.71%
Fc1ccc(N2CCN(Cc3cnc(Oc4ccc(Br)cc4)s3)CC2)cc1 21%
CCOc1ccc(/C=N/NC(=O)CSc2ccccn2)cc1O 3.02%
CC1=NN(C(=O)c2ccc(Br)cc2)C(O)(c2ccccc2)C1 (stereo not drawn) 16.6%
CC(=O)NC(CC(=O)Nc1nccs1)c1ccccc1 (stereo not drawn) -2.49%
Cc1c(C#N)c(NC(=O)c2ccccc2)n(Cc2ccccc2)c1C -4.55%
Cc1ccc(Oc2ccc(N)cc2)cc1 37.7%
CC(C)C(=O)N1CCN(c2nc(-c3ccccc3)c3c(c2C#N)CC(C)(C)OC3)CC1 26.8%
COc1cccc(OC)c1CN(C)C(=O)c1cnccc1C(F)(F)F 16.4%
O=C(CCCN1C(=O)/C(=C/c2ccccc2)SC1=S)Nc1ccc(O)cc1 58.8%
CCOC(=O)c1cc(C)nc(S(C)(=O)=O)c1C#N -90.6%
O=C(CCCN1C(=O)/C(=C\c2ccccc2)SC1=S)Nc1ccccc1O 27%
Cc1ccc2[nH]c(=O)c(CC=C(Cl)Cl)c(C)c2c1 52.8%
N#C/C(=C\c1ccc(-c2cccc([N+](=O)[O-])c2)o1)C(=O)NCCN1CCOCC1 27.9%
CCOc1ccc(NC(=O)CN2CCN(CC(=O)Nc3ccc(OC)cc3)CC2)cc1 34.6%
Cc1cc(NCc2cccnc2)no1 3.98%
COCCN(C(=S)Nc1cccc(Cl)c1C)C(C)c1ccco1 (stereo not drawn) 42.5%
FC(F)(F)c1cccc(-c2nc(COc3ccc(Cl)cc3Cl)no2)c1 -14.1%
Cn1ccc(NC(=O)Nc2ccc(Cl)cc2)n1 -23.2%
CC(C)c1nc(N2CCOCC2)c(C#N)c2c1COC(C)(C)C2 60.3%
Cc1ccc(S(=O)(=O)NNC(=O)Nc2cccc3ccccc23)cc1 36.5%
Cc1cccc(Cn2c(N3CCN(c4ccccc4)CC3)nc3c2c(=O)n(C)c(=O)n3C)c1 40.4%
